Vif inh = blocks HIV Vif function. HEK293T cells, Vif self-association by quenched fluorescence, imaging, 24 h. inhibition, % at 7.49 µM. hit rate 0.35% among 340,000. AID 602346; in the data active = inhibition above about 50%, passing the limit was not always enough; inconclusive = no clear call, values can overlap the other calls; inactive = below about 31%
HSF-1 act = increases HSF-1 driven luciferase reporter signal; NIH3T3-HGL HSF-1 luciferase reporter, MG132, 8 h; 100% = twice DMSO control signal; activation, % at 9 µM; hit rate 1.7% among 300,000;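 active = mean replicate activation of at least 50% with a set share of replicates each reaching 50%; inconclusive = only one of those two conditions met; inactive = mean below 50% and too few replicates reaching it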;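 note: 0% = median of the neutral control wells and 100% = twice that signal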
esBAF inh = SWI/SNF esBAF complex inhibition | hit rate 2% among 350,000 | AID 602393 | reporter increase, % at 12.5 µM | mouse ES cells, Bmi1-luciferase knock-in reporter, 24 h; 100% = twice the neutral-well signal; in the data active = activation above about 40%; inconclusive = no clear call, values can overlap the other calls;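 note: 0% = median of the plate's neutral control wells and 100% = double that signal; a rise in the Bmi1 reporter signal indicates esBAF inhibition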
HSF1 inh = HSF1 inhibition; hit rate 0.77% among 300,000; NIH3T3-HGL HSE-luciferase, MG132-induced, luminescence 8 h; active compounds read low; AID 2098; activity change, negative = inhibition, % at 7.5 µM (by protocol);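 active = more than half of replicate wells show activity change below -50%, luminescence cut by over half; inconclusive = some wells, but at most half, below -50%; inactive = no replicate well below -50%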;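 note: luciferase reports HSF-1 transcriptional activity via heat shock element; 0% = median of DMSO wells and -100% = zero luminescence signal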
* hit, by the source's call. An excerpt weighted towards active compounds, which were near 3.4% of everything screened.

For Cc1ccc(C(=O)COC(=O)c2cccc(O)c2)s1 the results were Vif inh -12.0 and esBAF inh 62.5*.
c1ccc(Sc2cnc3ccccc3n2)cc1 was read as Vif inh 0.4, HSF-1 act 22.8 and HSF1 inh 13.6.
CCn1nc(C(=O)NNC(=O)c2ccccc2)c2ccccc2c1=O was read as Vif inh -3.2 and esBAF inh 45.5*.
COCC(=O)N1C[C@@H](C)[C@H](OC)CN(C)C(=O)c2cc(NC(=O)NC(C)C)ccc2OC[C@@H]1C was read as esBAF inh -0.8.
C[C@H](CO)N1C[C@H](C)[C@H](CN(C)C(=O)Nc2ccccc2)Oc2c(NC(=O)C3CC3)cccc2C1=O was read as esBAF inh 2.4.
For CS(=O)(=O)N1CCCCN2[C@H](C1)[C@@H](c1ccc(Br)cc1)[C@@H]2CO the results were esBAF inh 4.4.
`COc1ccc(OC)c(S(=O)(=O)N2CCCC(C(=O)NCc3cccnc3)C2)c1` (centres undefined) gave Vif inh 59.6*, HSF-1 act -20.0, esBAF inh 0.9 and HSF1 inh -1.8.
For COc1ccccc1NC(=O)N[C@@H]1CC[C@H](CCn2cc(-c3ccccc3)nn2)O[C@H]1CO the results were esBAF inh 1.2.
COc1ccc(CCNC(=O)CN2CCN(Cc3ccccc3F)C2=O)cc1OC was read as Vif inh -3.8, HSF-1 act -79.2 and HSF1 inh -74.0*.
Screening CC(C)c1ccc(OCC(=O)Nc2ccc(OC(F)(F)F)cc2)cc1 returned Vif inh -4.1, HSF-1 act -3.7 and HSF1 inh -3.0.
O=C(C1CCCC1)N1C[C@H]2[C@@H](c3ccccc31)[C@@H](CO)N2C(=O)Nc1cccc(F)c1 was read as esBAF inh 6.3.
`Cc1ccc(N(NC(=O)C(O)(c2ccccc2)c2ccccc2)C(=O)CCl)cc1` gave Vif inh 7.5, HSF-1 act 75.4* and HSF1 inh 72.3.
O=C(Nc1ccc(F)cc1)Nc1ccc2c(c1)[C@H]1C[C@H](CC(=O)N3CCCCC3)O[C@@H](CO)[C@H]1O2 was read as esBAF inh 4.7.
For C[C@H](NC(=O)[C@@H]1[C@@H](CO)[C@@H]2Cn3c(cccc3=O)[C@H]1N2CCC(F)(F)F)c1ccccc1 the results were esBAF inh 0.9.
`C[C@@H]1CN([C@@H](C)CO)C(=O)c2cc(C3=CCCCC3)cnc2O[C@@H]1CN(C)Cc1ccccn1` gave esBAF inh 2.1.
Screening CC(NO)/C(=N\O)c1cccs1 (centres undefined) returned Vif inh 1.1, HSF-1 act -57.3, esBAF inh -4.5 and HSF1 inh -51.2*.
O=C(/C=C/NNC(=O)c1ccccc1)c1ccc(Br)cc1 was read as Vif inh 2.6, HSF-1 act 60.3*, esBAF inh 20.7 and HSF1 inh 24.0.
O=C(/C=C/c1ccc2c(c1)OCO2)c1ccccn1 was read as Vif inh -3.6, HSF-1 act 60.2*, esBAF inh 38.4* and HSF1 inh 34.8.
`CCOC(=O)c1cnc(SCC(C)C)nc1N` gave Vif inh -0.7, HSF-1 act 47.3, esBAF inh 52.5* and HSF1 inh 25.9.
`C=CCn1c2ccccc2c2nnc(SCC(=O)O)nc21` gave Vif inh 3.0, HSF-1 act -68.9, esBAF inh 0.1 and HSF1 inh -60.5*.
COc1cccc(/C=C/C(=O)c2cccc([N+](=O)[O-])c2)c1 was read as Vif inh 12.7, HSF-1 act 1.4 and HSF1 inh 11.9.
For Cc1ccc(CNc2ccc3c(c2)ncn3C(C)C)cc1 the results were Vif inh -0.6, HSF-1 act 9.7, esBAF inh 68.2* and HSF1 inh 10.9.
CC(C)(C)c1ccc(NC(=S)NCc2cccs2)cc1 was read as Vif inh -4.5, HSF-1 act 144.9*, esBAF inh 44.4* and HSF1 inh 105.5.
For O=C(NCCNc1ccccc1[N+](=O)[O-])c1cc(F)c(F)cc1Cl the results were Vif inh -3.6, HSF-1 act 37.3, esBAF inh 36.1 and HSF1 inh 21.0.
Cc1ccc(NC(=O)c2cc(C)n(-c3ccccc3)c2C)cc1 was read as Vif inh 0.1, HSF-1 act -83.2 and HSF1 inh -81.5*.
CC(=O)Nc1sc2c(c1C(N)=O)CCN(Cc1ccccc1)C2 was read as Vif inh -2.0, HSF-1 act 12.1, esBAF inh 4.4 and HSF1 inh 3.4.
For CC(=O)Nc1ccc(S(=O)(=O)Nc2ccc3c(c2)OCCO3)cc1Cl the results were Vif inh -16.5, HSF-1 act 3.0 and HSF1 inh -1.3.
`CCCCOc1ccc(-c2cnc3ccccc3n2)cc1` gave HSF-1 act -37.0 and HSF1 inh -25.8.
Screening Cc1ccc(C=Nc2ccccc2C(N)=O)o1 returned Vif inh 3.5, HSF-1 act 60.1* and HSF1 inh 26.1.
`CCC1(C)N=C(N)Nc2nc3cc(C)c(C)cc3n21` (centres undefined) gave Vif inh -2.5, HSF-1 act 70.7*, esBAF inh 2.5 and HSF1 inh 23.8.
CCNC(=O)C[C@H]1CC[C@H]2[C@@H](COC[C@@H](O)CN2C(=O)c2cccnc2)O1 was read as esBAF inh -4.4.
Screening O=C1c2ccccc2S(=O)(=O)N1CC1CC(c2ccc(Cl)cc2)=NO1 (centres undefined) returned Vif inh -3.9, HSF-1 act 82.3* and HSF1 inh 66.1.
C[C@H](CO)N1C[C@H](C)[C@H](CN(C)C(=O)Cc2ccccc2)OCCCC[C@H](C)Oc2ccc(N(C)C)cc2C1=O was read as esBAF inh 6.6.
For COc1ccc(CN(C)CC(O)COC(c2ccc(OC)cc2)c2ccc(OC)cc2)cc1 (centres undefined) the results were Vif inh -5.8, HSF-1 act 9.3, esBAF inh -7.8 and HSF1 inh -2.9.
For COc1ccc(/C=C/C(=O)c2ccc(C(=O)/C=C/c3ccc(OC)c(OC)c3)cc2)cc1OC the results were Vif inh -5.9, HSF-1 act 7.6, esBAF inh 8.2 and HSF1 inh -0.7.
COCC(=O)N(C)C[C@@H]1Oc2ncc(Br)cc2C(=O)N([C@H](C)CO)C[C@H]1C was read as esBAF inh 0.5.
Screening N#Cc1ccc(-c2csc(-c3ccno3)n2)cc1 returned Vif inh -2.8, HSF-1 act 0.0 and HSF1 inh -6.5.
For COc1cc2c(cc1OC(C)=O)C(=O)CCCC2 the results were Vif inh -1.4.
Screening COc1cc(Cl)ccc1OCc1cc(C(=O)N2C[C@@H]3CCC[C@H]2C3)no1 returned Vif inh -10.7, HSF-1 act 55.9*, esBAF inh 92.1* and HSF1 inh 31.6.
Screening CCCc1cc2c(=O)c(-c3ccccn3)c(C)oc2cc1O returned Vif inh 5.8, HSF-1 act 16.2, esBAF inh 10.2 and HSF1 inh -7.7.
O=C1CC(N2C(=O)/C(=C/C=C/c3ccccc3)SC2=S)C(=O)N1c1ccccc1 (centres undefined) was read as Vif inh 2.4, HSF-1 act 83.2* and HSF1 inh 28.1.
